# Laboratory results taken from PubChem BioAssay.
# For some assays here: Entries with a potency or affinity are not part of this list. The source made the active and inactive calls.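 How the source made its calls, unless noted: active means GFP response above 150% of the DMSO level; inconclusive means fewer than 70 events counted for a yeast strain; inactive means the rest.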
# What was measured:
# [1] = RPL19A-GFP modulators, yeast TOR pathway, confirmation, cell-based, S. cerevisiae, flow cytometry, cherry picks, mother/daughter gates (AID 2270;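 active means GFP response below 50% of the DMSO control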); conditions: S. cerevisiae RPL19A-GFP strain, 3 h, at 10 µM, stronger effect = lower value, 100 = same GFP as DMSO wells
# [2] = LAP4-GFP expression modulators in yeast, confirmation, cell-based, cherry picks, flow cytometry, mother/daughter gates (AID 2271;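 active means GFP response above 150% of the DMSO control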;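 further: ratio of sample to DMSO plate mean so 100% equals DMSO level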); conditions: S. cerevisiae LAP4-GFP strain, 3 h, at 10 µM, stronger effect = higher value
# [3] = modulators of MEP2-GFP levels in yeast, confirmation, S. cerevisiae, flow cytometry GFP, cherry picks (AID 2272;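 active means GFP response above 150% of the DMSO control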;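 further: ratio of well signal to plate DMSO mean so 100% equals DMSO level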); conditions: S. cerevisiae MEP2-GFP strain, 3 h, at 10 µM, stronger effect = higher value
# [4] = AGP1-GFP expression modulators, hit retest, confirmation, cell-based, flow cytometry, S. cerevisiae, cherry picks (AID 2273);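 further: median GFP channel fluorescence over the whole cell population gate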; conditions: S. cerevisiae AGP1-GFP strain, 3 h, at 10 µM
# [5] = modulators of CIT2-GFP expression in yeast, confirmation, S. cerevisiae, GFP fusion, cherry picks, mother/daughter gates (AID 2274); conditions: S. cerevisiae CIT2-GFP strain, flow cytometry, 3 h, at 10 µM, stronger effect = higher value
# [6] = target: Cell division control protein 42 homolog (Homo sapiens) (UniProt P60953); test: activated mutant Cdc42 GTP-binding inhibitors, dose response, biochemical, multiplex bead flow cytometry, Bodipy-FL-GTP (AID 1333;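 active means fitted half-maximal concentration within the tested dose range, moderate curve steepness, a statistically real signal drop, and little compound fluorescence or tag-binding interference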)
# [7] = target: Cell division control protein 42 homolog (Homo sapiens) (UniProt P60953); test: wildtype Cdc42 GTP-binding inhibitors, dose response, biochemical, multiplex bead flow cytometry, Bodipy-FL-GTP (AID 1334;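 active means fitted half-maximal concentration within the tested range, moderate curve steepness, significant signal drop, and little compound fluorescence or bead-linkage interference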); conditions: bead-based flow cytometry, Bodipy-FL-GTP binding to GST-Cdc42; at 100 µM (top of the series)
# [8] = tested on: Ras-related protein Rab-7a (dog), GTP binding; test: Rab7 GTP binding inhibitors, potency, dose response, biochemical, wildtype, multiplex bead flow cytometry (AID 1336; call rule not given here)
# [9] = target: Ras-related C3 botulinum toxin substrate 1 (Homo sapiens) (UniProt P63000); test: wildtype Rac1 GTP binding inhibitors, dose response, biochemical, multiplex bead flow cytometry (AID 1340;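 active means dose curve with midpoint inside tested range, moderate steepness, plateau gap beyond fit error, low compound glow and bead-link interference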); conditions: GST-Rac1 beads, Bodipy-FL-GTP binding; at 100 µM (top of the series)
# [10] = target: GTPase HRas (Homo sapiens) (UniProt P01112); test: activated Ras mutant GTP binding inhibitors, dose response, biochemical, multiplex bead flow cytometry (AID 1341;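 active means dose-response curve with midpoint inside the tested range, moderate steepness, significant amplitude and little compound fluorescence or bead-attachment interference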;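 further: GST-tagged constitutively activated Ras mutant immobilized on beads and multiplexed with other GTPases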)
# [11] = measured here: daughter cell gate
# [12] = measured here: mother cell gate
# [13] = measured here: daughter cell gate response
# [14] = measured here: mother cell gate response
# Cell division control protein 42 homolog (Homo sapiens), sequence (P60953 whole entry, looked up): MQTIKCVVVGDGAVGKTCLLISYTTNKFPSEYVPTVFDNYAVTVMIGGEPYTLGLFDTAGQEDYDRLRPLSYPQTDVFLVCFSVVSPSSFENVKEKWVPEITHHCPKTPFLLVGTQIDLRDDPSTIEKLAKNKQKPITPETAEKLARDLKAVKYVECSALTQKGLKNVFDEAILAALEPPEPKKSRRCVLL
structure (smiles),measurement,setting,value
C[C@H](O)[C@H]1CC[C@H]2[C@@H]3CCC4=CC(=O)CC[C@]4(C)[C@H]3CC[C@]12C,GFP response vs DMSO,[1],97.8% (inactive)
same,GFP response vs DMSO,[1]; [11],93%
same,GFP response vs DMSO,[1]; [12],99.6%
same,GFP response relative to DMSO,[2],117% (inactive)
same,GFP response relative to DMSO,[2]; [13],117%
same,GFP response relative to DMSO,[2]; [14],120%
same,GFP response vs DMSO,[3],95.7% (inactive)
same,"GFP response, % of DMSO",[4],93.7% (inactive)
same,"GFP response, % of DMSO",[5],96.5% (inactive)
same,"GFP response, % of DMSO",[5]; [11],89.9%
same,"GFP response, % of DMSO",[5]; [12],98.7%
CC12CN3CC(C)(CN(C1)C31CCOCC1)C2=O,GFP response vs DMSO,[1],95.6% (inactive)
same,GFP response vs DMSO,[1]; [11],96.9%
same,GFP response vs DMSO,[1]; [12],96.6%
same,GFP response relative to DMSO,[2],99.2% (inactive)
same,GFP response relative to DMSO,[2]; [13],97.6%
same,GFP response relative to DMSO,[2]; [14],100%
same,GFP response vs DMSO,[3],96.2% (inactive)
same,"GFP response, % of DMSO",[4],99.5% (inactive)
same,"GFP response, % of DMSO",[5],101% (inactive)
same,"GFP response, % of DMSO",[5]; [11],103%
same,"GFP response, % of DMSO",[5]; [12],101%
CC[C@@H]1C(=O)OC[C@@H]1Cc1cncn1C,GFP response vs DMSO,[1],99.5% (inactive)
same,GFP response vs DMSO,[1]; [11],98.3%
same,GFP response vs DMSO,[1]; [12],100%
same,GFP response relative to DMSO,[2],102% (inactive)
same,GFP response relative to DMSO,[2]; [13],101%
same,GFP response relative to DMSO,[2]; [14],102%
same,GFP response vs DMSO,[3],104% (inactive)
same,"GFP response, % of DMSO",[4],103% (inactive)
same,"GFP response, % of DMSO",[5],99.3% (inactive)
same,"GFP response, % of DMSO",[5]; [11],98.3%
same,"GFP response, % of DMSO",[5]; [12],100%
CCCCN1C(=O)/C(=C\c2ccco2)C(=O)N(CCc2ccccc2)C1=O,outcome,[6],inactive
same,"fluorescence, percent of control (lower = inhibition)",[7],77.8%
same,outcome,[8],inactive
same,"GTP binding signal, raw median fluorescence (lower = inhibition) (MCF (arbitrary fluorescence units))",[9],129
same,outcome,[10],inactive
CCn1nc(/C=C/c2ccccc2)nc2c(=O)n(C)c(=O)nc1-2,outcome,[8],inactive
same,"GTP binding signal, raw median fluorescence (lower = inhibition) (MCF (arbitrary fluorescence units))",[9],195
same,outcome,[10],inactive
CC(Oc1ccc(-c2ccccc2)cc1)C(=O)O (stereo not given),outcome,[6],inactive
same,"fluorescence, percent of control (lower = inhibition)",[7],126%
same,outcome,[8],inactive
same,"GTP binding signal, raw median fluorescence (lower = inhibition) (MCF (arbitrary fluorescence units))",[9],213
same,outcome,[10],inactive
Cc1nn(Cc2ccccc2)c(Cl)c1C(=O)O,"fluorescence, percent of control (lower = inhibition)",[7],45.4%
same,"GTP binding signal, raw median fluorescence (lower = inhibition) (MCF (arbitrary fluorescence units))",[9],270
same,outcome,[10],inactive
O=C(O)c1cn(Cc2ccc(Br)cc2)c2ccccc12,outcome,[6],inactive
same,"fluorescence, percent of control (lower = inhibition)",[7],91.7%
same,outcome,[8],inactive
same,"GTP binding signal, raw median fluorescence (lower = inhibition) (MCF (arbitrary fluorescence units))",[9],74
same,outcome,[10],inactive
C[C@]12CCC(=O)C=C1CC[C@@H]1[C@@H]2CC[C@]2(C)C(=O)CC[C@@H]12,GFP response vs DMSO,[1],96.8% (inactive)
same,GFP response vs DMSO,[1]; [11],95.1%
same,GFP response vs DMSO,[1]; [12],97.7%
same,GFP response relative to DMSO,[2],102% (inactive)
same,GFP response relative to DMSO,[2]; [13],102%
same,GFP response relative to DMSO,[2]; [14],101%
same,GFP response vs DMSO,[3],94.1% (inactive)
same,"GFP response, % of DMSO",[4],91.2% (inactive)
same,"GFP response, % of DMSO",[5],98.3% (inactive)
same,"GFP response, % of DMSO",[5]; [11],97.2%
same,"GFP response, % of DMSO",[5]; [12],99.7%
